# Data published in publication PMC7862700, “An all-to-all approach to the identification of sequence-specific readers for epigenetic DNA modifications on cytosine”.
# Tests used:
# Assay in all cases: DAPPL (digital affinity profiling via proximity ligation, sequencing); 10 mM Tris-HCl pH 7.5, 50 mM NaCl, 1 mM DTT, 4% glycerol, room temperature, 30 min; GST-TFs on glutathione beads, 16-mer random dsDNA library, 0.1% formaldehyde crosslink after washing; high values mean tight binding
# FLI1 = target: T1, FLI1 (Homo sapiens, UniProt Q01543 1-452); conditions: protein: recombinant; tags: N-terminal GST; dsDNA, one strand shown
# T1 sequence: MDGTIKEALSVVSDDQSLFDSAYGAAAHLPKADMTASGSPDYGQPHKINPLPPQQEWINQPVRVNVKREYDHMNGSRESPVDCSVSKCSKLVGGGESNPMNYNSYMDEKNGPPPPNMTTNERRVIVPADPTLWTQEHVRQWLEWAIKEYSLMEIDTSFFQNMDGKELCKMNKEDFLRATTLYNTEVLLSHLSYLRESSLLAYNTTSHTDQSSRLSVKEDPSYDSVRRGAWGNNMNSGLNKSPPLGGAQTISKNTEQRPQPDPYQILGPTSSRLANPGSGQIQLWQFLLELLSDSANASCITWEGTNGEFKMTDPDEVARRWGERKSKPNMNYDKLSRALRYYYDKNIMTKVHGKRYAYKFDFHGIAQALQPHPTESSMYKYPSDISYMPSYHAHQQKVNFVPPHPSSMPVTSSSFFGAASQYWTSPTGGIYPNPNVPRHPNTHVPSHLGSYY
# In short: (§1)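 A tag-only sample was pooled with DNA-barcoded human transcription factors that had been expressed in yeast as GST fusions and captured on glutathione beads. The pools were incubated for 30 min at room temperature with 200 nmole of a random double-stranded 16-mer DNA library in Tris/NaCl/DTT/glycerol buffer, then washed, crosslinked with 0.1% formaldehyde, proximity-ligated (BsaI/T4 ligase, 1 h, 37 °C), PCR-amplified and sequenced on an Illumina NextSeq500. Binding signal is each hexamer's read frequency for a factor divided by its frequency for the tag-only sample.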
# ELK1 = target: T2, ELK1 (Homo sapiens, UniProt P19419 1-428); conditions: protein: recombinant; tags: N-terminal GST; dsDNA, one strand shown
# T2 sequence: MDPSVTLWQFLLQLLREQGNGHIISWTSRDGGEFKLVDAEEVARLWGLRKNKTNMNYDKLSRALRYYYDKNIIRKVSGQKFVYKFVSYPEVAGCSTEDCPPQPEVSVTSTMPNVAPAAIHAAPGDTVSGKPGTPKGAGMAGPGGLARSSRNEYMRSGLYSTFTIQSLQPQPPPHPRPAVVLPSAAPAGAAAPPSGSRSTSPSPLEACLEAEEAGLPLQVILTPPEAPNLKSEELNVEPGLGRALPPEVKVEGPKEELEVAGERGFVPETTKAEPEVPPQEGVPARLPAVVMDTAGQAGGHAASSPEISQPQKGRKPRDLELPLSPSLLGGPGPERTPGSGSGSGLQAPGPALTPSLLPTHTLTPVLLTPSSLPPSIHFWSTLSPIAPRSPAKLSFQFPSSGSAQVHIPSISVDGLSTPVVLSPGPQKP
# In short: as §1
# GABPA = target: T3, GABPA (Homo sapiens, UniProt Q06546 1-454); conditions: protein: recombinant; tags: N-terminal GST; dsDNA, one strand shown
# T3 sequence: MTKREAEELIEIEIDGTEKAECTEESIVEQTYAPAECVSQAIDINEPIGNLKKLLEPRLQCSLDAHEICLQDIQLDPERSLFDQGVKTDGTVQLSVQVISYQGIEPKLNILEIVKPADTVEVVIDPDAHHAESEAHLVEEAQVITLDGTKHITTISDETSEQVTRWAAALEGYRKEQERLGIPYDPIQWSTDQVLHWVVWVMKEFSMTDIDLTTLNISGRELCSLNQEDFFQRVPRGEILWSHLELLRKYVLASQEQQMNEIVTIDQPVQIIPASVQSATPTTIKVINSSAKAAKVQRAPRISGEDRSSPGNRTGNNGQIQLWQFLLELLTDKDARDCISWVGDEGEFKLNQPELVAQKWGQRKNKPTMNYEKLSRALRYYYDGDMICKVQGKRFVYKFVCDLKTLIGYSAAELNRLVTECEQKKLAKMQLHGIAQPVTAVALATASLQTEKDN
# In short: as §1
# ERG = target: T4, ERG (Homo sapiens, UniProt P11308 1-479); conditions: protein: recombinant; tags: N-terminal GST; dsDNA, one strand shown
# T4 sequence: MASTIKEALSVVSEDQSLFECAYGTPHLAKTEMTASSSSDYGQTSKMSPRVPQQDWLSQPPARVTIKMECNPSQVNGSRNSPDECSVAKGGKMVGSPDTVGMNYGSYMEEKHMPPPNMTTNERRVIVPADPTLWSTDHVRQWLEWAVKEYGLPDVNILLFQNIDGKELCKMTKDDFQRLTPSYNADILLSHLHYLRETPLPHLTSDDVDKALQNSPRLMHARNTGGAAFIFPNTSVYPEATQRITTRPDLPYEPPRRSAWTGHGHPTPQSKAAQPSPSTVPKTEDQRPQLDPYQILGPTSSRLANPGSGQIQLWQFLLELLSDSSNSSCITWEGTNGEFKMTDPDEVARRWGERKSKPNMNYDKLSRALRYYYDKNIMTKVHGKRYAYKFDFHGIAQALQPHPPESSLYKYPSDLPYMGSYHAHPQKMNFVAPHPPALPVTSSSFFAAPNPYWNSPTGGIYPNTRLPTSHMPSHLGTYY
# In short: as §1
# ELF1 = ELF1 (Homo sapiens, UniProt P32519 1-619); conditions: protein: recombinant; tags: N-terminal GST; dsDNA, one strand shown
# In short: as §1
# EHF = target: T5, EHF (Homo sapiens, UniProt Q9NZC4 1-300); conditions: protein: recombinant; tags: N-terminal GST; dsDNA, one strand shown
# T5 sequence: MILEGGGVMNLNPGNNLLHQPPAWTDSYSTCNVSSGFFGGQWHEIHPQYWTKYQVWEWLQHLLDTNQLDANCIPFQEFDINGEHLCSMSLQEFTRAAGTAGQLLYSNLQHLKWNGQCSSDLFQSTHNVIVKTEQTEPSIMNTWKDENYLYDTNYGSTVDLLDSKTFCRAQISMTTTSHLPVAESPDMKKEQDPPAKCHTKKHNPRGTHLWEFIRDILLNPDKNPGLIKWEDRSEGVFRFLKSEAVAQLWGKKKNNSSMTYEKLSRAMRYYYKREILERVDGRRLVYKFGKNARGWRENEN
# In short: as §1
# SPI1 = SPI1 (Homo sapiens, UniProt P17947 1-270); conditions: protein: recombinant; tags: N-terminal GST; dsDNA, one strand shown
# In short: as §1
# SPIB = SPIB (Homo sapiens, UniProt Q01892 1-262); conditions: protein: recombinant; tags: N-terminal GST; dsDNA, one strand shown
# In short: as §1
# FEV = target: T6, FEV (Homo sapiens, UniProt Q99581 1-238); conditions: protein: recombinant; tags: N-terminal GST; dsDNA, one strand shown
# T6 sequence: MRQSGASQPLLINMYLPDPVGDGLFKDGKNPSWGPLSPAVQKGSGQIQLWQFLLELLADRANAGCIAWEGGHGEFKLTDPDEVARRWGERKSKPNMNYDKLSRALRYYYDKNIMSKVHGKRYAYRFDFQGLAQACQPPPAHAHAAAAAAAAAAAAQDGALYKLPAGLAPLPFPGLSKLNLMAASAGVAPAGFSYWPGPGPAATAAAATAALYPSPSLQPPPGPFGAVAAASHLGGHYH
# In short: as §1
# ETV5 = ETV5 (Homo sapiens, UniProt P41161 1-510); conditions: protein: recombinant; tags: N-terminal GST; dsDNA, one strand shown
# In short: as §1
# HSF1 = HSF1 (Homo sapiens, UniProt Q00613 1-529); conditions: protein: recombinant; tags: N-terminal GST; chain copies: 3; dsDNA, one strand shown
# In short: as §1
# SPIC = target: T7, SPIC (Homo sapiens, UniProt Q8N5J4 1-248); conditions: protein: recombinant; tags: N-terminal GST; dsDNA, one strand shown
# T7 sequence: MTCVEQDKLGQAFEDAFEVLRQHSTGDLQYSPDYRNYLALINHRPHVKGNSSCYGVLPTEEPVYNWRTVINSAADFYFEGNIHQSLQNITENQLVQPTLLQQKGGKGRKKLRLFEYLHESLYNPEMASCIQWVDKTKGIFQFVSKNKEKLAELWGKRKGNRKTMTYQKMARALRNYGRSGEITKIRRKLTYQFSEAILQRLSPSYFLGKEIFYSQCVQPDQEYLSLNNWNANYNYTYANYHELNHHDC
# In short: as §1
# ELF4 = ELF4 (Homo sapiens, UniProt Q99607 1-663); conditions: protein: recombinant; tags: N-terminal GST; dsDNA, one strand shown
# In short: as §1
# ELK4 = target: T8, ELK4 (Homo sapiens, UniProt P28324-2 1-405); conditions: protein: recombinant; tags: N-terminal GST; dsDNA, one strand shown
# T8 sequence: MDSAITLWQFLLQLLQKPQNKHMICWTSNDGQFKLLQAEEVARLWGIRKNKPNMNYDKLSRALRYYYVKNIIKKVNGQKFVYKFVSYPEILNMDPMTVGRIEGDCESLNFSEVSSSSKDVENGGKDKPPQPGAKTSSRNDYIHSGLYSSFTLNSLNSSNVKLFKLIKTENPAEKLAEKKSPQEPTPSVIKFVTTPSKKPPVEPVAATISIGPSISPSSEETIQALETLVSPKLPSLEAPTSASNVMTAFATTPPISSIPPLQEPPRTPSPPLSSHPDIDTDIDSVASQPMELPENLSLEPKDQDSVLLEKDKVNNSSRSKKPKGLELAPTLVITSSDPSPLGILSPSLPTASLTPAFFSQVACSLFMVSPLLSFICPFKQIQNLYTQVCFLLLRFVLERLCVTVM
# In short: as §1
# ETV2 = target: T9, ETV2 (Homo sapiens, UniProt O00321 1-342); conditions: protein: recombinant; tags: N-terminal GST; dsDNA, one strand shown
# T9 sequence: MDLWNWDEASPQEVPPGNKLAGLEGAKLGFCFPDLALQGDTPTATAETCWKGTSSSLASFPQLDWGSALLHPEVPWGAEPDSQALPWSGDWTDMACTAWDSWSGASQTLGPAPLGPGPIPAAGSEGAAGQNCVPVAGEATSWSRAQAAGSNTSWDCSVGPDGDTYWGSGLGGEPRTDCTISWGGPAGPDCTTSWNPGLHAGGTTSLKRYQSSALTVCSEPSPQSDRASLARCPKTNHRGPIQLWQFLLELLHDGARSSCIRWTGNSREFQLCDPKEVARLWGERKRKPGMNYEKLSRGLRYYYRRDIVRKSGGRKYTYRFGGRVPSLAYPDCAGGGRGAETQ
# In short: as §1
# ELF3 = target: T10, ELF3 (Homo sapiens, UniProt P78545 1-371); conditions: protein: recombinant; tags: N-terminal GST; dsDNA, one strand shown
# T10 sequence: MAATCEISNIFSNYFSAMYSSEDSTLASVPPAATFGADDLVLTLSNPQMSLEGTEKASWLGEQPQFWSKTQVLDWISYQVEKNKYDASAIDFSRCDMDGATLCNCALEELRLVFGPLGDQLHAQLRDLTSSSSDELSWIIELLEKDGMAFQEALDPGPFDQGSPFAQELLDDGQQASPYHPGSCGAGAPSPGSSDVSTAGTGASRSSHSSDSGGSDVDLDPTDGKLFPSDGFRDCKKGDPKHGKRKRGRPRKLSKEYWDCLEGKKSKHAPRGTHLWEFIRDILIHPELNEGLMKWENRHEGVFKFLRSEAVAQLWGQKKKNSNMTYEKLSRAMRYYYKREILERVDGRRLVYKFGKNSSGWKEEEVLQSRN
# In short: as §1
# CRX = CRX (Homo sapiens, UniProt O43186 1-299); conditions: protein: recombinant; tags: N-terminal GST; dsDNA, one strand shown
# In short: as §1
# ETV1 = ETV1 (Homo sapiens, UniProt P50549 1-477); conditions: protein: recombinant; tags: N-terminal GST; dsDNA, one strand shown
# In short: as §1
# Sequence of SPIB (Q01892 whole entry): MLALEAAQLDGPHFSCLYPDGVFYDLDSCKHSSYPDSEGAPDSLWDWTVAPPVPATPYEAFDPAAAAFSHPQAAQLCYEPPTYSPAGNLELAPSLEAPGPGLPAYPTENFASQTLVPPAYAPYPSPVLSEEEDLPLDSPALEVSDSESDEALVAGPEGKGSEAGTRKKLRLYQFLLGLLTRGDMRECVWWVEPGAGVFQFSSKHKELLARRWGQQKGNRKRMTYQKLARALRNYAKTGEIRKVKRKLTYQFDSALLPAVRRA
# Sequence of CRX (O43186 whole entry): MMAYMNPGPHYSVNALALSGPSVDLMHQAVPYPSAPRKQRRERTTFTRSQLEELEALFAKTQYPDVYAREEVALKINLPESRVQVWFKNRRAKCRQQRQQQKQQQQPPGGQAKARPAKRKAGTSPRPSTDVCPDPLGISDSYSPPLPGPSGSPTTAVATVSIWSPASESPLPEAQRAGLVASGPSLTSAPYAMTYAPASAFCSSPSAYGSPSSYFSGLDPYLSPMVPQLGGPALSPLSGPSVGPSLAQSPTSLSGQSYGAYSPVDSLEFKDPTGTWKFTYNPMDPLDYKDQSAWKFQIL
# Sequence of HSF1 (Q00613 whole entry): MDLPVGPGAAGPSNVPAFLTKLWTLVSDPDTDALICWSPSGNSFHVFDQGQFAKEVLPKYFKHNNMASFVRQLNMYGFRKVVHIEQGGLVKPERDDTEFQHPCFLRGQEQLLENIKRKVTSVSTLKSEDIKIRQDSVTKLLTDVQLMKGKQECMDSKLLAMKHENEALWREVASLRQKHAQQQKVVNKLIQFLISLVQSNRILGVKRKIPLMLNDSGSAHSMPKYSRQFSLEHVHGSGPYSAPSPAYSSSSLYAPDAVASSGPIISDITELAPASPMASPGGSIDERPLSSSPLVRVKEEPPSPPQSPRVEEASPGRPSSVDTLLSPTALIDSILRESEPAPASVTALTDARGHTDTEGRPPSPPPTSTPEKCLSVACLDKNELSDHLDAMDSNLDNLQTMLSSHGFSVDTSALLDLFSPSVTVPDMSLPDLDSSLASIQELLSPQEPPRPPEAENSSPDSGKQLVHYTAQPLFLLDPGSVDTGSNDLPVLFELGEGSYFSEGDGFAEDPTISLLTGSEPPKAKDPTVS
# Sequence of ETV5 (P41161 whole entry): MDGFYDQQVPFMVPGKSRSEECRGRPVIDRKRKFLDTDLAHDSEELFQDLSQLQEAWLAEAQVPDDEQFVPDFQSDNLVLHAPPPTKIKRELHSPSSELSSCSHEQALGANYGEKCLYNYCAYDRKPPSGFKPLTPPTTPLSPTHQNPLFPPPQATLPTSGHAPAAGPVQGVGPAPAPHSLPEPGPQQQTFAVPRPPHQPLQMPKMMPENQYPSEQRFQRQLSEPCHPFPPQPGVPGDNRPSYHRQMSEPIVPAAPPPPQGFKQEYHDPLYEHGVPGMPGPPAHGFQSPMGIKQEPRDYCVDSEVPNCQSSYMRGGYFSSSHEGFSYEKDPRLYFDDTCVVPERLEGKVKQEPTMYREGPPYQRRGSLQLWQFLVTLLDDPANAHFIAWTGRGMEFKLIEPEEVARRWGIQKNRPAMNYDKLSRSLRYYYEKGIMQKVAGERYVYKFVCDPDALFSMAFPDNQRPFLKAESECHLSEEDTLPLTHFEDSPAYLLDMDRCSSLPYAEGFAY
# Sequence of ELF1 (P32519 whole entry): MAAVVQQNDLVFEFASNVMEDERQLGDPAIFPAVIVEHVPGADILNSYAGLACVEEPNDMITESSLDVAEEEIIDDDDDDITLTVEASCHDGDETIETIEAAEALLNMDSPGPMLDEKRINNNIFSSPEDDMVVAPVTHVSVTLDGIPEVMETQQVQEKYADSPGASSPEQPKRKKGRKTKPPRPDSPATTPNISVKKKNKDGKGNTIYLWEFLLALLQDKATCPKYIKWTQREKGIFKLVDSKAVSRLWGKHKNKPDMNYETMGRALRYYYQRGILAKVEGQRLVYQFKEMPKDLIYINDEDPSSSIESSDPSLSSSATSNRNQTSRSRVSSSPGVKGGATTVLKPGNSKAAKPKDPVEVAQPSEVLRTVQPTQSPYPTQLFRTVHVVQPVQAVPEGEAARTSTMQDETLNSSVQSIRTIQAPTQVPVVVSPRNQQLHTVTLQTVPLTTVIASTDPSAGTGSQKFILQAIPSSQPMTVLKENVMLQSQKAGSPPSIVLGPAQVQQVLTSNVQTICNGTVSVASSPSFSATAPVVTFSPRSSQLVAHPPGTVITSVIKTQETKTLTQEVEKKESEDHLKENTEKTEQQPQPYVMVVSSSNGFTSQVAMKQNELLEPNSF
# Sequence of ELF4 (Q99607 whole entry): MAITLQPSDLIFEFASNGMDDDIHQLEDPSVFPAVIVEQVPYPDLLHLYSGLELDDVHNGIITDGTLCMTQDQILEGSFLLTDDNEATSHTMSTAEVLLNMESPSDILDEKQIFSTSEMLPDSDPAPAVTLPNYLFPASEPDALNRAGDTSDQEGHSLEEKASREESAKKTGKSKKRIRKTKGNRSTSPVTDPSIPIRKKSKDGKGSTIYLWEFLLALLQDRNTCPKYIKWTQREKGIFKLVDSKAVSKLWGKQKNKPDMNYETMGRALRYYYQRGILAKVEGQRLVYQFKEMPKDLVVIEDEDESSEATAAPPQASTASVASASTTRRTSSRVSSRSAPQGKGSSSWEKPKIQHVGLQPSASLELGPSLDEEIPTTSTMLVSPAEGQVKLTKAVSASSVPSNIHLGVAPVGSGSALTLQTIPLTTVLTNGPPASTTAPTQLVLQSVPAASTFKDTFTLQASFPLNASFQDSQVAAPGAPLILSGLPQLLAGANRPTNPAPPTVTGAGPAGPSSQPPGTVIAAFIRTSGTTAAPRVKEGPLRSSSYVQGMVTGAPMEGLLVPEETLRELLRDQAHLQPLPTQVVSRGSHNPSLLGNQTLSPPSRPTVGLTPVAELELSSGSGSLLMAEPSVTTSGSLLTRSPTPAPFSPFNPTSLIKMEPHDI
# Sequence of ETV1 (P50549 whole entry): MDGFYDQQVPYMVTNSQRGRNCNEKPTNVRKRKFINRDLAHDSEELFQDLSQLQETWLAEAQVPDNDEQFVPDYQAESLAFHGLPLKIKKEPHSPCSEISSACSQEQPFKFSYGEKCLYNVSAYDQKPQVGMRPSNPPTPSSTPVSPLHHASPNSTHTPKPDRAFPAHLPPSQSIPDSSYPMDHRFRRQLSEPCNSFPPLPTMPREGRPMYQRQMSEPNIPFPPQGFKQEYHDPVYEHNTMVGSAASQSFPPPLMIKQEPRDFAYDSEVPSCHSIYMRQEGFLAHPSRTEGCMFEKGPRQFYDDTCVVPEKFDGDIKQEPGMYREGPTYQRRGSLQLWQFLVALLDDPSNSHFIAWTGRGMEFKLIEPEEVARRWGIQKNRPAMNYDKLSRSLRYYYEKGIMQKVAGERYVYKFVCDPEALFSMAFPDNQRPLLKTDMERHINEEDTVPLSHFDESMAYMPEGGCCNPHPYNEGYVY
Sequence,binding signal (FLI1),binding signal (ELK1),binding signal (GABPA),binding signal (ERG),binding signal (ELF1),binding signal (EHF),binding signal (SPI1),binding signal (SPIB),binding signal (FEV),binding signal (ETV5),binding signal (HSF1),binding signal (SPIC),binding signal (ELF4),binding signal (ELK4),binding signal (ETV2),binding signal (ELF3),binding signal (CRX),binding signal (ETV1)
TCTATG,"1.12 fold enrichment (6-mer frequency, TF over GST control)","1.2 fold enrichment (6-mer frequency, TF over GST control)","1.21 fold enrichment (6-mer frequency, TF over GST control)","1.03 fold enrichment (6-mer frequency, TF over GST control)","1.12 fold enrichment (6-mer frequency, TF over GST control)","1.13 fold enrichment (6-mer frequency, TF over GST control)","1.09 fold enrichment (6-mer frequency, TF over GST control)","1.12 fold enrichment (6-mer frequency, TF over GST control)","1.06 fold enrichment (6-mer frequency, TF over GST control)","1.1 fold enrichment (6-mer frequency, TF over GST control)","1.16 fold enrichment (6-mer frequency, TF over GST control)","1.11 fold enrichment (6-mer frequency, TF over GST control)","1.14 fold enrichment (6-mer frequency, TF over GST control)","1.16 fold enrichment (6-mer frequency, TF over GST control)","1.25 fold enrichment (6-mer frequency, TF over GST control)","1.1 fold enrichment (6-mer frequency, TF over GST control)","1.11 fold enrichment (6-mer frequency, TF over GST control)","1.1 fold enrichment (6-mer frequency, TF over GST control)"
AATCAT,"1.13 fold enrichment (6-mer frequency, TF over GST control)","1.12 fold enrichment (6-mer frequency, TF over GST control)","1.19 fold enrichment (6-mer frequency, TF over GST control)","1.12 fold enrichment (6-mer frequency, TF over GST control)","1.16 fold enrichment (6-mer frequency, TF over GST control)","1.17 fold enrichment (6-mer frequency, TF over GST control)","1.07 fold enrichment (6-mer frequency, TF over GST control)","1.21 fold enrichment (6-mer frequency, TF over GST control)","1.1 fold enrichment (6-mer frequency, TF over GST control)","1.15 fold enrichment (6-mer frequency, TF over GST control)","1.27 fold enrichment (6-mer frequency, TF over GST control)","1.14 fold enrichment (6-mer frequency, TF over GST control)","1.06 fold enrichment (6-mer frequency, TF over GST control)","1.12 fold enrichment (6-mer frequency, TF over GST control)","1.21 fold enrichment (6-mer frequency, TF over GST control)","1.17 fold enrichment (6-mer frequency, TF over GST control)","1.39 fold enrichment (6-mer frequency, TF over GST control)","1.15 fold enrichment (6-mer frequency, TF over GST control)"
